# Reference: publication PMC11062922 (Nature Chemical Biology, 2023)
# Where two headings read alike, the source gives them in different places.
# Columns and labels:
# Conditions in all cases: read-out: apparent Kd, n = 1
# PRKD1 = system: PRKD1
# PTK2B = system: PTK2B
# SIK3 = system: SIK3
# SLK = system: SLK
# [1] = compound concentrations:100 nM and 1000 nM (sheet 'Lestaurtinib' of Supplementary Table 1),run:Lestaurtinib_02584_R2,Plate:MR017
# [2] = compound concentrations:100 nM and 1000 nM (sheet 'Lestaurtinib' of Supplementary Table 1),run:Lestaurtinib_02584_R3,Plate:MR017
# [3] = compound concentrations:100 nM and 1000 nM (sheet 'Lestaurtinib' of Supplementary Table 1),run:Lestaurtinib_02601_R1,Plate:MR018
# [4] = compound concentrations:100 nM and 1000 nM (sheet 'Lestaurtinib' of Supplementary Table 1),run:Lestaurtinib_02724_R3,Plate:MR021
# [5] = compound concentrations:100 nM and 1000 nM (sheet 'Lestaurtinib' of Supplementary Table 1),run:Lestaurtinib_02748_R2,Plate:MR024
# [6] = compound concentrations:100 nM and 1000 nM (sheet 'Lestaurtinib' of Supplementary Table 1),run:Lestaurtinib_02896_R3,Plate:MR030
# [7] = compound concentrations:100 nM and 1000 nM (sheet 'Lestaurtinib' of Supplementary Table 1),run:Lestaurtinib_02339_R2,Plate:MR001
# [8] = compound concentrations:100 nM and 1000 nM (sheet 'Lestaurtinib' of Supplementary Table 1),run:Lestaurtinib_02422_R1,Plate:MR006
# [9] = compound concentrations:100 nM and 1000 nM (sheet 'Lestaurtinib' of Supplementary Table 1),run:Lestaurtinib_02443_R3,Plate:MR009
# [10] = compound concentrations:100 nM and 1000 nM (sheet 'Lestaurtinib' of Supplementary Table 1),run:Lestaurtinib_02473_R3,Plate:MR010
# [11] = compound concentrations:100 nM and 1000 nM (sheet 'Lestaurtinib' of Supplementary Table 1),run:Lestaurtinib_02496_R1,Plate:MR013
# [12] = compound concentrations:100 nM and 1000 nM (sheet 'Lestaurtinib' of Supplementary Table 1),run:Lestaurtinib_02496_R3,Plate:MR013
# [13] = compound concentrations:100 nM and 1000 nM (sheet 'Lestaurtinib' of Supplementary Table 1),run:Lestaurtinib_02748_R1,Plate:MR024
# [14] = compound concentrations:100 nM and 1000 nM (sheet 'Lestaurtinib' of Supplementary Table 1),run:Lestaurtinib_03172_R3,Plate:MR031
# [15] = compound concentrations:100 nM and 1000 nM (sheet 'Lestaurtinib' of Supplementary Table 1),run:Lestaurtinib_02367_R3,Plate:MR003
# [16] = compound concentrations:100 nM and 1000 nM (sheet 'Lestaurtinib' of Supplementary Table 1),run:Lestaurtinib_02381_R3,Plate:MR004
# [17] = compound concentrations:100 nM and 1000 nM (sheet 'Lestaurtinib' of Supplementary Table 1),run:Lestaurtinib_02422_R3,Plate:MR006
# [18] = compound concentrations:100 nM and 1000 nM (sheet 'Lestaurtinib' of Supplementary Table 1),run:Lestaurtinib_02438_R2,Plate:MR008
# [19] = compound concentrations:100 nM and 1000 nM (sheet 'Lestaurtinib' of Supplementary Table 1),run:Lestaurtinib_02482_R3,Plate:MR011
substance,measurement,setting,value
Lestaurtinib,potency estimated from few doses,PRKD1; [1],206 nM
same,potency estimated from few doses,PRKD1; [2],278 nM
same,potency estimated from few doses,PRKD1; [3],99.8 nM
same,potency estimated from few doses,"PRKD1; compound concentrations:100 nM and 1000 nM (sheet 'Lestaurtinib' of Supplementary Table 1),run:Lestaurtinib_02606_R1,Plate:MR019",131 nM
same,potency estimated from few doses,"PRKD1; compound concentrations:100 nM and 1000 nM (sheet 'Lestaurtinib' of Supplementary Table 1),run:Lestaurtinib_02606_R3,Plate:MR019",135 nM
same,potency estimated from few doses,PRKD1; [4],41.4 nM
same,potency estimated from few doses,"PRKD1; compound concentrations:100 nM and 1000 nM (sheet 'Lestaurtinib' of Supplementary Table 1),run:Lestaurtinib_02741_R1,Plate:MR023",13.3 nM
same,potency estimated from few doses,"PRKD1; compound concentrations:100 nM and 1000 nM (sheet 'Lestaurtinib' of Supplementary Table 1),run:Lestaurtinib_02741_R3,Plate:MR023",17.5 nM
same,potency estimated from few doses,PRKD1; [5],208 nM
same,potency estimated from few doses,"PRKD1; compound concentrations:100 nM and 1000 nM (sheet 'Lestaurtinib' of Supplementary Table 1),run:Lestaurtinib_02748_R3,Plate:MR024",254 nM
same,potency estimated from few doses,"PRKD1; compound concentrations:100 nM and 1000 nM (sheet 'Lestaurtinib' of Supplementary Table 1),run:Lestaurtinib_02795_R3,Plate:MR022",193 nM
same,potency estimated from few doses,PRKD1; [6],141 nM
same,potency estimated from few doses,PTK2B; [7],971 nM
same,potency estimated from few doses,PTK2B; [8],859 nM
same,potency estimated from few doses,"PTK2B; compound concentrations:100 nM and 1000 nM (sheet 'Lestaurtinib' of Supplementary Table 1),run:Lestaurtinib_02437_R3,Plate:MR007",800 nM
same,potency estimated from few doses,PTK2B; [9],928 nM
same,potency estimated from few doses,PTK2B; [10],58.4 nM
same,potency estimated from few doses,"PTK2B; compound concentrations:100 nM and 1000 nM (sheet 'Lestaurtinib' of Supplementary Table 1),run:Lestaurtinib_02487_R1,Plate:MR012",209 nM
same,potency estimated from few doses,PTK2B; [11],974 nM
same,potency estimated from few doses,"PTK2B; compound concentrations:100 nM and 1000 nM (sheet 'Lestaurtinib' of Supplementary Table 1),run:Lestaurtinib_02496_R2,Plate:MR013",703 nM
same,potency estimated from few doses,PTK2B; [12],966 nM
same,potency estimated from few doses,"PTK2B; compound concentrations:100 nM and 1000 nM (sheet 'Lestaurtinib' of Supplementary Table 1),run:Lestaurtinib_02572_R1,Plate:MR015",615 nM
same,potency estimated from few doses,"PTK2B; compound concentrations:100 nM and 1000 nM (sheet 'Lestaurtinib' of Supplementary Table 1),run:Lestaurtinib_02572_R2,Plate:MR015",666 nM
same,potency estimated from few doses,PTK2B; [13],954 nM
same,potency estimated from few doses,PTK2B; [14],1240 nM
same,potency estimated from few doses,"SIK3; compound concentrations:100 nM and 1000 nM (sheet 'Lestaurtinib' of Supplementary Table 1),run:Lestaurtinib_02339_R3,Plate:MR001",1990 nM
same,potency estimated from few doses,SIK3; [15],2180 nM
same,potency estimated from few doses,"SIK3; compound concentrations:100 nM and 1000 nM (sheet 'Lestaurtinib' of Supplementary Table 1),run:Lestaurtinib_02381_R2,Plate:MR004",2120 nM
same,potency estimated from few doses,SIK3; [16],1930 nM
same,potency estimated from few doses,"SIK3; compound concentrations:100 nM and 1000 nM (sheet 'Lestaurtinib' of Supplementary Table 1),run:Lestaurtinib_02407_R3,Plate:MR005",1890 nM
same,potency estimated from few doses,"SIK3; compound concentrations:100 nM and 1000 nM (sheet 'Lestaurtinib' of Supplementary Table 1),run:Lestaurtinib_02422_R2,Plate:MR006",1760 nM
same,potency estimated from few doses,SIK3; [17],1570 nM
same,potency estimated from few doses,"SIK3; compound concentrations:100 nM and 1000 nM (sheet 'Lestaurtinib' of Supplementary Table 1),run:Lestaurtinib_02437_R2,Plate:MR007",1400 nM
same,potency estimated from few doses,"SIK3; compound concentrations:100 nM and 1000 nM (sheet 'Lestaurtinib' of Supplementary Table 1),run:Lestaurtinib_02438_R1,Plate:MR008",1800 nM
same,potency estimated from few doses,SIK3; [18],1720 nM
same,potency estimated from few doses,"SIK3; compound concentrations:100 nM and 1000 nM (sheet 'Lestaurtinib' of Supplementary Table 1),run:Lestaurtinib_02438_R3,Plate:MR008",1330 nM
same,potency estimated from few doses,"SIK3; compound concentrations:100 nM and 1000 nM (sheet 'Lestaurtinib' of Supplementary Table 1),run:Lestaurtinib_02443_R1,Plate:MR009",1970 nM
same,potency estimated from few doses,"SIK3; compound concentrations:100 nM and 1000 nM (sheet 'Lestaurtinib' of Supplementary Table 1),run:Lestaurtinib_02443_R2,Plate:MR009",1960 nM
same,potency estimated from few doses,SIK3; [9],964 nM
same,potency estimated from few doses,SIK3; [10],1240 nM
same,potency estimated from few doses,SIK3; [19],1570 nM
same,potency estimated from few doses,"SIK3; compound concentrations:100 nM and 1000 nM (sheet 'Lestaurtinib' of Supplementary Table 1),run:Lestaurtinib_02487_R2,Plate:MR012",1700 nM
same,potency estimated from few doses,SIK3; [11],956 nM
same,potency estimated from few doses,SIK3; [12],1300 nM
same,potency estimated from few doses,"SIK3; compound concentrations:100 nM and 1000 nM (sheet 'Lestaurtinib' of Supplementary Table 1),run:Lestaurtinib_02566_R1,Plate:MR014",1420 nM
same,potency estimated from few doses,"SIK3; compound concentrations:100 nM and 1000 nM (sheet 'Lestaurtinib' of Supplementary Table 1),run:Lestaurtinib_02566_R3,Plate:MR014",1460 nM
same,potency estimated from few doses,"SIK3; compound concentrations:100 nM and 1000 nM (sheet 'Lestaurtinib' of Supplementary Table 1),run:Lestaurtinib_02577_R1,Plate:MR016",1590 nM
same,potency estimated from few doses,"SIK3; compound concentrations:100 nM and 1000 nM (sheet 'Lestaurtinib' of Supplementary Table 1),run:Lestaurtinib_02577_R2,Plate:MR016",1630 nM
same,potency estimated from few doses,"SIK3; compound concentrations:100 nM and 1000 nM (sheet 'Lestaurtinib' of Supplementary Table 1),run:Lestaurtinib_02577_R3,Plate:MR016",1960 nM
same,potency estimated from few doses,SIK3; [1],1420 nM
same,potency estimated from few doses,SIK3; [2],1300 nM
same,potency estimated from few doses,SIK3; [3],1820 nM
same,potency estimated from few doses,"SIK3; compound concentrations:100 nM and 1000 nM (sheet 'Lestaurtinib' of Supplementary Table 1),run:Lestaurtinib_02601_R2,Plate:MR018",1650 nM
same,potency estimated from few doses,"SIK3; compound concentrations:100 nM and 1000 nM (sheet 'Lestaurtinib' of Supplementary Table 1),run:Lestaurtinib_02606_R2,Plate:MR019",1760 nM
same,potency estimated from few doses,"SIK3; compound concentrations:100 nM and 1000 nM (sheet 'Lestaurtinib' of Supplementary Table 1),run:Lestaurtinib_02624_R1,Plate:MR020",1910 nM
same,potency estimated from few doses,"SIK3; compound concentrations:100 nM and 1000 nM (sheet 'Lestaurtinib' of Supplementary Table 1),run:Lestaurtinib_02724_R1,Plate:MR021",1300 nM
same,potency estimated from few doses,"SIK3; compound concentrations:100 nM and 1000 nM (sheet 'Lestaurtinib' of Supplementary Table 1),run:Lestaurtinib_02724_R2,Plate:MR021",1320 nM
same,potency estimated from few doses,SIK3; [4],1350 nM
same,potency estimated from few doses,"SIK3; compound concentrations:100 nM and 1000 nM (sheet 'Lestaurtinib' of Supplementary Table 1),run:Lestaurtinib_02741_R2,Plate:MR023",1300 nM
same,potency estimated from few doses,SIK3; [13],1410 nM
same,potency estimated from few doses,SIK3; [5],1490 nM
same,potency estimated from few doses,"SIK3; compound concentrations:100 nM and 1000 nM (sheet 'Lestaurtinib' of Supplementary Table 1),run:Lestaurtinib_02752_R1,Plate:MR025",1430 nM
same,potency estimated from few doses,"SIK3; compound concentrations:100 nM and 1000 nM (sheet 'Lestaurtinib' of Supplementary Table 1),run:Lestaurtinib_02752_R2,Plate:MR025",1720 nM
same,potency estimated from few doses,"SIK3; compound concentrations:100 nM and 1000 nM (sheet 'Lestaurtinib' of Supplementary Table 1),run:Lestaurtinib_02765_R2,Plate:MR026",1360 nM
same,potency estimated from few doses,"SIK3; compound concentrations:100 nM and 1000 nM (sheet 'Lestaurtinib' of Supplementary Table 1),run:Lestaurtinib_02766_R1,Plate:MR027",1130 nM
same,potency estimated from few doses,"SIK3; compound concentrations:100 nM and 1000 nM (sheet 'Lestaurtinib' of Supplementary Table 1),run:Lestaurtinib_02768_R3,Plate:MR028",1510 nM
same,potency estimated from few doses,"SIK3; compound concentrations:100 nM and 1000 nM (sheet 'Lestaurtinib' of Supplementary Table 1),run:Lestaurtinib_02795_R1,Plate:MR022",2150 nM
same,potency estimated from few doses,"SIK3; compound concentrations:100 nM and 1000 nM (sheet 'Lestaurtinib' of Supplementary Table 1),run:Lestaurtinib_02802_R1,Plate:MR029",1990 nM
same,potency estimated from few doses,"SIK3; compound concentrations:100 nM and 1000 nM (sheet 'Lestaurtinib' of Supplementary Table 1),run:Lestaurtinib_02802_R3,Plate:MR029",1720 nM
same,potency estimated from few doses,SIK3; [6],1210 nM
same,potency estimated from few doses,"SIK3; compound concentrations:100 nM and 1000 nM (sheet 'Lestaurtinib' of Supplementary Table 1),run:Lestaurtinib_03172_R1,Plate:MR031",1420 nM
same,potency estimated from few doses,"SIK3; compound concentrations:100 nM and 1000 nM (sheet 'Lestaurtinib' of Supplementary Table 1),run:Lestaurtinib_03172_R2,Plate:MR031",1540 nM
same,potency estimated from few doses,SIK3; [14],1130 nM
same,potency estimated from few doses,"SIK3; compound concentrations:100 nM and 1000 nM (sheet 'Lestaurtinib' of Supplementary Table 1),run:Lestaurtinib_03252_R1,Plate:MR032",1350 nM
same,potency estimated from few doses,"SIK3; compound concentrations:100 nM and 1000 nM (sheet 'Lestaurtinib' of Supplementary Table 1),run:Lestaurtinib_03252_R2,Plate:MR032",1130 nM
same,potency estimated from few doses,"SIK3; compound concentrations:100 nM and 1000 nM (sheet 'Lestaurtinib' of Supplementary Table 1),run:Lestaurtinib_03260_R2,Plate:MR033",1420 nM
same,potency estimated from few doses,SLK; [7],859 nM
same,potency estimated from few doses,"SLK; compound concentrations:100 nM and 1000 nM (sheet 'Lestaurtinib' of Supplementary Table 1),run:Lestaurtinib_02364_R2,Plate:MR002",1540 nM
same,potency estimated from few doses,"SLK; compound concentrations:100 nM and 1000 nM (sheet 'Lestaurtinib' of Supplementary Table 1),run:Lestaurtinib_02364_R3,Plate:MR002",1370 nM
same,potency estimated from few doses,"SLK; compound concentrations:100 nM and 1000 nM (sheet 'Lestaurtinib' of Supplementary Table 1),run:Lestaurtinib_02367_R1,Plate:MR003",1350 nM
same,potency estimated from few doses,"SLK; compound concentrations:100 nM and 1000 nM (sheet 'Lestaurtinib' of Supplementary Table 1),run:Lestaurtinib_02367_R2,Plate:MR003",1300 nM
same,potency estimated from few doses,SLK; [15],1530 nM
same,potency estimated from few doses,SLK; [16],1210 nM
same,potency estimated from few doses,"SLK; compound concentrations:100 nM and 1000 nM (sheet 'Lestaurtinib' of Supplementary Table 1),run:Lestaurtinib_02407_R2,Plate:MR005",1670 nM
same,potency estimated from few doses,SLK; [8],1150 nM
same,potency estimated from few doses,SLK; [17],1360 nM
same,potency estimated from few doses,SLK; [18],1420 nM
same,potency estimated from few doses,SLK; [9],992 nM
same,potency estimated from few doses,SLK; [19],1420 nM
